Sampled rows, rich in hits. Any-hit rate of the full collection: about 3.5%.
MITF inh – inhibitors of human MITF; O75030; inhibition, % at 2.6 µM; 0.91% of 650,000 active; AlphaScreen MITF homodimerization, bead proximity signal; in the data active means inhibition above about 50%;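 further: 0% = vehicle wells with protein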
Target sequence (O75030 whole entry, looked up): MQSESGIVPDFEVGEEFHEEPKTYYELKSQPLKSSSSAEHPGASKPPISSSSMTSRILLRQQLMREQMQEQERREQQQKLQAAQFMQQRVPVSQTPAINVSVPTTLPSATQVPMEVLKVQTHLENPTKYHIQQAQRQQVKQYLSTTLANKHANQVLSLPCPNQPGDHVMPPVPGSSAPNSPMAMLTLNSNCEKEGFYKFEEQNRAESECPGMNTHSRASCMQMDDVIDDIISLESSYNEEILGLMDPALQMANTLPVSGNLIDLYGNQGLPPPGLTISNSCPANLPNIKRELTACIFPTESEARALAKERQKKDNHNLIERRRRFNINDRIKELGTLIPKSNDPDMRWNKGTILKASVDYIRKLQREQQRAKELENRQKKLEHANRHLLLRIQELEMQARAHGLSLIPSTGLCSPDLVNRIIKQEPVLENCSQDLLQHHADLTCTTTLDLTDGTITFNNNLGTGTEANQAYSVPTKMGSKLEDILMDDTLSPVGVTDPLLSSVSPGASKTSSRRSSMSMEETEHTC
GPR151 activ – activators of human GPR151; 1% of 650,000 active; activation, % at 11.2 µM; AID 1508602; Q8TDV0; PathHunter beta-arrestin GPR151 cells, luminescence; in the data active means activation above about 4.9%;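 further: 0% = median of compound wells and 100% = cells with positive control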
TEAD-YAP inh – TEAD-YAP interaction inhibition; HEK-TIYL cells, TEAD-Gal4/YAP UAS-luciferase luminescence; inhibition, % at 9.12 µM; 1.4% of 640,000 active; in the data active means inhibition above about 32%;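 further: 0% = median of test compound wells and 100% = reference inhibitor wells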
FBW7 act – activators of human E3 ligase FBW7 | Q969H0 | AlphaScreen FBW7–phospho-cyclin E peptide binding, activator screen | normalized activity (activation), % at 26.1 µM | 0.13% of 650,000 active; in the data active means normalized activity above about 1.9%;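 further: purified mutant Fbw7 with reduced substrate affinity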
MITF confirm – human MITF inhibition, confirmation; shares compounds with MITF inh; AlphaScreen MITF homodimerization, biotin/His-MITF beads; inhibition, % at 2.6 µM; 16% of 4,700 active; AID 1259372;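 active means inhibition above a cutoff derived from the DMSO control wells, cut at about 28% in these data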;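 further: 0% = MITF dimer wells with DMSO only; inhibitors lower the bead chemiluminescence by keeping MITF from dimerizing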
AlphaScreen intf2 – counter-screen: compounds optically interfering with AlphaScreen; shares compounds with MITF inh; LysRS AlphaScreen counterscreen, signal interference, triplicate; inhibition, % at 2.6 µM; 7.6% of 4,700 active;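 active means inhibition above a cutoff derived from the DMSO control wells, cut at about 30% in these data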
An asterisk follows results filed as active; x = no result given.

SMILES	MITF inh	GPR151 activ	TEAD-YAP inh	FBW7 act	MITF confirm	AlphaScreen intf2
CCOC(=O)CC(=O)CSc1nc2c(cc1C#N)CN(C)CC2	53*	-1	-8	0	23	5
Cc1c2cnn(CC(=O)NC3CCCCC3C)c(=O)c2c(C)n1Cc1ccc(F)cc1 (stereo unspecified)	7	1	-1	0	x	x
C=CCc1cc(C)ccc1OCCNC(C)C	88*	0	10	0	-19	-3
COc1ccc(CN2CCN(Cc3cccc4ccccc34)CC2)cc1Br	72*	-1	-8	0	0	-2
O=C(O)CCCCC1SCC2NC(=O)NC21 (stereo unspecified)	122*	-1	-2	0	124*	101*
CC1CCCN(CCOc2ccccc2[N+](=O)[O-])C1 (stereo unspecified)	54*	-1	6	0	2	5
Nc1nonc1-c1noc(C2CCCCC2)n1	-28	0	-18	0	x	x
CCn1cc(C(=O)N2C[C@H](C(=O)OC)[C@@H](c3ccc(F)cc3)C2)cn1	-8	0	-1	0	x	x
Cc1ccccc1OCCNCC(C)O (stereo unspecified)	53*	0	1	0	4	9
C=CCc1cc(Cl)ccc1OCCNCCO	52*	-1	14	0	5	-9
COc1cccc(CN2CCN(Cc3ccc(OC)c(OC)c3OC)CC2)c1	66*	0	6	0	3	14
CC1CCc2nn(CC(=O)Nc3ccc(F)cc3)cc2C1 (stereo unspecified)	7	0	-10	0	x	x
CC(C)=C1C2C=CC1C(C(=O)Nc1cccc([N+](=O)[O-])c1)C2C(=O)O (stereo unspecified)	8	1	-7	0	x	x
COc1ccc(CN2CCN(C(=O)c3cccs3)CC2)cc1Br	67*	-1	-9	0	3	9
COc1ccc(CN2CCN(Cc3cccc([N+](=O)[O-])c3)CC2)cc1OCc1ccccc1	69*	0	-1	0	6	-1
N#CC1(C#N)C(c2cccnc2)C(C(=O)c2ccccc2)N2c3ncccc3C=CC21 (stereo unspecified)	71*	0	-16	0	13	4
Cc1cc(C)c(C(=O)Nn2c(-c3cccc([N+](=O)[O-])c3)nc3ccccc3c2=O)cc1C	11	0	0	0	x	x
CCOc1ccc(CN2CCN(Cc3ccc(OC)cc3)CC2)cc1	58*	3	4	0	20	16
COc1c(Cl)cc(C(=O)N2CCN(c3ccc([N+](=O)[O-])cc3)CC2)cc1Cl	-33	-2	3	0	x	x
CN(Cc1ccc(C(=O)NCc2ccccc2Cl)c(=O)[nH]1)Cc1nccn1C	52*	-1	2	0	38*	78*
CCOc1ccccc1-n1c(=S)sc2c(=O)n(-c3ccccc3)c(SCC(=O)C(C)(C)C)nc21	2	2	-9	0	x	x
COCCN1COc2c(cc(Cl)c3cccnc23)C1	66*	-1	-5	-1	48*	92*
O=C(O)c1cc(-c2ccco2)nc2ccc(Br)cc12	58*	0	-7	0	20	18
CC1CCCCN1c1ncccc1C(=O)N1CCCC1 (stereo unspecified)	10	-1	3	0	x	x
CN1CCN(Cc2nc(-c3ccc(F)cc3)cs2)CC1CCO (stereo unspecified)	9	-3	-4	0	x	x
SMILES	MITF inh	GPR151 activ	TEAD-YAP inh	FBW7 act	MITF confirm	AlphaScreen intf2
COc1cc(/C=C/C(=O)Nc2ccc3nc(N4CCOCC4)cc(C)c3c2)cc(OC)c1OC	9	0	29	1	x	x
COc1ccc(OC)c(CN2CCN(Cc3cccn3C)CC2)c1	63*	5	0	0	1	8
COc1ccc(N2C(=O)C3CCCCC3C2=O)cc1NC(=O)c1ccc(Cl)cc1Cl (stereo unspecified)	76*	0	8	0	8	20
Cc1cc(N2CCC(C(=O)Nc3ccccc3-c3ccccc3)CC2)n2ncnc2n1	11	1	1	0	x	x
CC(=O)c1ccc(NC(=S)NNC(=O)CC#N)cc1	93*	-2	1	0	12	10
O=C(Nc1cccc2ccccc12)c1ccccc1I	-1	2	4	0	x	x
O=C(CSc1ccccn1)N/N=C/c1cc(Br)ccc1O	13	1	16	0	x	x
CCOc1ccc(/C=C2/C(=O)N(CC)C(=S)N2C)c(OCC)c1	13	0	16	1	x	x
O=C(CC1CCCC1)N1CCN(c2ccc(-c3ccccn3)nn2)CC1	111*	-1	-15	-1	111*	101*
Cc1nn(C2CCS(=O)(=O)C2)c(Cl)c1CNCCCOC(C)C (stereo unspecified)	51*	-2	1	0	6	10
Nc1ccc(S(=O)(=O)NCc2ccncc2)cc1	-8	0	1	1	x	x
COc1ccccc1-c1nnc(SCC(=O)N2CCc3ccccc32)o1	62*	2	6	0	9	-9
CC(C)(C)C(=O)N1CCCC(c2nc3c(nnn3Cc3ccccc3)c(=O)[nH]2)C1 (stereo unspecified)	6	2	-9	0	x	x
O=C(NCc1ccc(F)cc1)C1CC(=O)N(c2ccc(F)cc2)C1 (stereo unspecified)	73*	-1	-4	0	9	14
CCOc1ccc(NC(=O)c2ccc(C(=O)Nc3ccc(OCC)cc3)cc2)cc1	8	3	-6	0	x	x
COc1cccc(C(=O)N2CCN(Cc3ccncc3)CC2)c1	68*	-1	-3	0	15	17
COC(=O)C1=C(C)NC2=C(C(=O)CC(c3cccs3)C2)C1c1ccc(OC)cc1OC (stereo unspecified)	-6	1	3	0	x	x
O=C(c1cccc(Cl)c1)N1CCN(Cc2c[nH]c3ccccc23)CC1	42	-1	10	0	x	x
CCS(=O)(=O)N1CCN(Cc2nc3ccc(OC)cc3[nH]2)CC1	62*	-2	-7	-1	14	22
COC(=O)CN(c1ccc(I)cc1)S(=O)(=O)c1ccccc1	3	0	1	0	x	x
CC(C)(C)NC(=O)C(=O)NNC(=O)c1ccc([N+](=O)[O-])cc1[N+](=O)[O-]	66*	-2	-11	1	-22	1
COc1ccc2oc(=O)c(C(=O)Nc3cccc4ccccc34)cc2c1	9	0	-5	0	x	x
O=S(=O)(c1ccc2c(c1)OCCO2)N1CCN(c2cc(N3CCCC3)ncn2)CC1	80*	3	-13	0	8	19

Bioassay records deposited in PubChem BioAssay by The Scripps Research Institute Molecular Screening Center.
